# Screens as filed in PubChem BioAssay.
# The list is not random: actives were taken first. Their share in the collection is about 1.7%.
# ABCB6 inh 2: human ABCB6 transporter inhibition | Q9NP58 | K562-ABCB6 porphyrin accumulation, flow cytometry, 1 h; stronger effect = lower value | fluorescence ratio to DMSO, % at 10 µM | actives 0.19% (n = 360,000) | AID 602162;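 active means fluorescence ratio to DMSO below 75%, the collection mean minus 3 SD; inconclusive means too few cells collected in the well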;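 further: signal is porphyrin accumulated inside mitochondria; 100% equals median channel fluorescence of DMSO control wells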
# NOD2 RIPK2 PPI: NOD2-RIPK2 protein interaction inhibition | AID 624267 | actives 0.38% (n = 360,000) | inhibition, % at 4.98 µM | CHO BLA complementation NOD2-RIPK2, CCF4 ratio | O43353; in the data active means inhibition above about 21%;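 further: 0% = vehicle only and 100% = reference blocker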
# TLR9-MyD88 block: TLR9-MyD88 interaction inhibition | Q9NR96+Q99836 | CHO BLA complementation TLR9-MyD88, CCF4 FRET ratio | inhibition, % at 4.98 µM | actives 0.21% (n = 340,000);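 active means inhibition above the mean over all tested compounds plus 3 SD, cut at about 21% in these data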;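 further: 0% = DMSO only wells and 100% = clavulanate BLA inhibitor control wells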
# TLR4 MyD88 comp: inhibitors of human TLR4-MyD88 binding. inhibition, % at 8.4 µM. actives 0.18% (n = 200,000). O00206+Q99836. HeLa CL3-4 TLR4/MyD88 BLA complementation, FRET ratio; in the data active means inhibition above about 25%;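 further: 0% = vehicle and 100% = reference inhibitor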
# Myeloid diff 2: compounds promoting myeloid differentiation | ER-HoxA9 myeloid progenitors, lysozyme-GFP differentiation, flow cytometry | calls only at 10 µM | actives 1% (n = 360,000) | AID 624256;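 active means normalized GFP-positive differentiation at or above the plate's own cutoff, the solvent-only control mean plus 3 SD; inconclusive means no clear call, values can overlap the other calls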;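 further: cells exposed to compound for four days before flow analysis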
# TLR9-MyD88 cf: TLR9-MyD88 interaction inhibition, confirmation; actives 51% (n = 680); CHO TLR9/MyD88 BLA complementation, CCF4 FRET ratio; shares compounds with TLR9-MyD88 block; inhibition, % at 4.98 µM;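 active means mean inhibition across three repeats above about 21% taken from the earlier screen, limit read from the data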;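 further: blue over green emission ratio reports constitutive TLR9 MyD88 association via BLA complementation; 0% = DMSO vehicle wells and 100% = clavulanate BLA inhibitor wells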
# BLA nonselective: beta-lactamase reporter inhibition, counter-screen artifact | shares compounds with TLR9-MyD88 block | CHO-BLA cells, CCF4 FRET ratio, BLA reporter | inhibition, % at 4.98 µM | actives 7% (n = 680);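 active means mean inhibition above a 50% cutoff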;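 further: counterscreen of TLR9-MyD88 hits on CMV-driven BLA in CHO-K1 cells; 0% = DMSO alone and 100% = clavulanate blocking BLA; higher means less blue over green ratio so more BLA blockade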
# TLR9 CHO tox: counter-screen for TLR9-MyD88 inhibitors: cytotoxicity in CHO cells. inhibition, % at 4.98 µM. luminescence. AID 588336. actives 39% (n = 680). shares compounds with TLR9-MyD88 block; in the data active means inhibition above about 11%
# Active calls of the source: *; i = inactive; ? = inconclusive; . = no result given; + = active, no number.
SMILES,ABCB6 inh 2,NOD2 RIPK2 PPI,TLR9-MyD88 block,TLR4 MyD88 comp,Myeloid diff 2,TLR9-MyD88 cf,BLA nonselective,TLR9 CHO tox
CN=c1scc(-c2cccs2)n1/N=C/c1ccccc1O,92,6,26*,-5,i,8,6,9
COc1ccc(/C=N/NC(=O)c2ccc[nH]2)cc1,97,-2,5,.,i,.,.,.
C=CCCCCCCCCc1nc(SCC(=O)O)n[nH]1,93,1,32*,.,i,-5,-1,1
COc1ccc2c(C#N)c3ccccn3c2c1,95,11,21*,24,i,5,8,7
COc1cc(C(=O)Nc2ccc(C(C)=O)cc2)c(Br)c(OC)c1OC,100,11,21*,0,i,1,-2,5
Cc1ccc(CC(=O)Nc2nccs2)cc1C,99,-5,-6,.,.,.,.,.
CCN(C[C@H]1N[C@@](CC)(C(=O)OC)[C@H]2C(=O)N(Cc3ccccc3)C(=O)[C@@H]12)C(=O)c1ccc(C(C)(C)C)cc1,87,8,45*,.,i,-7,-2,52*
CCc1ccc(OCC(=O)N/N=C(\C)c2ccc(OC(F)F)cc2)cc1,100,-8,21*,7,i,1,4,4
COc1ccc(CCCNC(=O)C2Cc3c(-c4cccc(NC(C)=O)c4)ccnc3O2)cc1 (centres undefined),95,-12,.,.,i,.,.,.
CC(C)C(c1nnnn1Cc1ccc(F)cc1)N1CCN(c2ccc(O)cc2)CC1 (centres undefined),100,-1,.,-2,i,.,.,.
O=C(NCc1ccco1)c1ccccc1,96,8,-9,.,i,.,.,.
CC(C)(C)c1ccc(C2=CC(c3ccccc3F)n3ncnc3N2)cc1 (centres undefined),94,15,22*,.,i,-4,-8,5
CCCCc1ccc(S(=O)(=O)NC(=O)C2(C)CCN2C(=O)C/C=C/c2ccccc2)cc1 (centres undefined),91,-10,.,.,i,.,.,.
O=C(Nc1cccnc1)C1Cc2c(-c3cccc(F)c3)ccnc2O1 (centres undefined),103,3,.,.,i,.,.,.
CS(=O)(=O)c1ccc(C(=O)OCC(=O)NCc2cccs2)cc1[N+](=O)[O-],107,10,22*,.,i,29*,14,78*
N#Cc1cccc(NC(=O)c2cncn2-c2ccccc2)c1,92,-12,-1,.,i,.,.,.
Cc1ccc(Nc2cc(C)nn2-c2nc(C)cc(C)n2)cc1,91,2,-1,-7,i,.,.,.
COc1cc2c(cc1OC)C(C(=O)Nc1ccc3c(c1)OCCO3)C(c1cccnc1)N(C)C2=O (centres undefined),98,-2,3,1,i,.,.,.
Cc1ccc(N=N/C(=C\O)C(=O)c2ccc(Cl)cc2)cc1,97,-10,21*,-12,i,6,4,11*
COc1ccc(NS(=O)(=O)c2ccc3c(c2)oc(=O)n3C)c(OC)c1,102,3,7,-7,i,.,.,.
O=c1c2cc([N+](=O)[O-])ccc2sn1-c1ccccc1,102,7,29*,.,i,37*,0,87*
CCOC(=O)CCS(=O)(=O)c1nc(-c2ccccc2)cc(C(F)(F)F)n1,72*,69*,33*,24,.,39*,13,97*
COc1ccc(-c2cc(NC(C)=O)c3ncc(-c4cccc(C(F)(F)F)c4)n3c2)c(OC)c1,101,-8,.,.,i,.,.,.
N#CC1=C(N)Oc2cc(O)c(Cl)cc2C1c1ccccc1F (centres undefined),103,1,22*,.,i,2,5,-2
O=[N+]([O-])c1ccc(Sc2cccc[n+]2[O-])c2nonc12,120,89*,55*,.,.,59*,9,101*
NC(=O)c1ncc(C(F)(F)F)cc1Oc1cccnc1,106,-14,-1,-1,i,.,.,.
Cc1cccc(NC(=O)CCN2C(=O)c3ccccc3S2(=O)=O)c1C,93,-15,21*,.,i,4,1,-1
